APEX1 inh: inhibitors of human APE1 endonuclease | P27695 | recombinant APE1, TAMRA/BHQ-2 abasic DNA cleavage fluorescence | Potency, µM (highest dose often 65.8 µM), actives largely listed as inhibitors | hit rate 0.35% among 350,000 | AID 2517; note: nearly all actives have a fitted effect of over 55% in size
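Activity was derived from the fluorescence gain between first and third kinetic reads (60 s intervals, ex 525/em 598 nm) after 50 nM THF-abasic TAMRA/BHQ-2 duplex was added to 0.75 nM APE1 preincubated 15 min with compound.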
PI5P4Ka inh: PI5P4K alpha (human) kinase inhibition | AID 652105 | PI5P4Kalpha enzyme, ADP-Glo luminescence, 60 min; active compounds read low | max response, % | hit rate 1.2% among 330,000; active = max response of -50% or lower; inconclusive = between -30% and -50%; inactive = -30% or higher; note: value at the top dose of about 77 µM
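Compounds were pin-transferred onto PI5P4Kalpha and substrate in HEPES pH 7.4 buffer with EGTA, CHAPS and 5% DMSO. ATP (5 microM final) started the reaction, which ran 60 minutes at room temperature before ADP-Glo detection.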
WRN inhibitor: inhibitors of human WRN helicase. Q14191. WRN helicase unwinding, fluorescent forked duplex, kinetic. Potency, µM (doses to about 114 µM), usual class: inhibitors. hit rate 0.46% among 360,000; note: nearly all actives have a fitted effect of over 55% in size
Target sequence (Q14191 whole entry, looked up): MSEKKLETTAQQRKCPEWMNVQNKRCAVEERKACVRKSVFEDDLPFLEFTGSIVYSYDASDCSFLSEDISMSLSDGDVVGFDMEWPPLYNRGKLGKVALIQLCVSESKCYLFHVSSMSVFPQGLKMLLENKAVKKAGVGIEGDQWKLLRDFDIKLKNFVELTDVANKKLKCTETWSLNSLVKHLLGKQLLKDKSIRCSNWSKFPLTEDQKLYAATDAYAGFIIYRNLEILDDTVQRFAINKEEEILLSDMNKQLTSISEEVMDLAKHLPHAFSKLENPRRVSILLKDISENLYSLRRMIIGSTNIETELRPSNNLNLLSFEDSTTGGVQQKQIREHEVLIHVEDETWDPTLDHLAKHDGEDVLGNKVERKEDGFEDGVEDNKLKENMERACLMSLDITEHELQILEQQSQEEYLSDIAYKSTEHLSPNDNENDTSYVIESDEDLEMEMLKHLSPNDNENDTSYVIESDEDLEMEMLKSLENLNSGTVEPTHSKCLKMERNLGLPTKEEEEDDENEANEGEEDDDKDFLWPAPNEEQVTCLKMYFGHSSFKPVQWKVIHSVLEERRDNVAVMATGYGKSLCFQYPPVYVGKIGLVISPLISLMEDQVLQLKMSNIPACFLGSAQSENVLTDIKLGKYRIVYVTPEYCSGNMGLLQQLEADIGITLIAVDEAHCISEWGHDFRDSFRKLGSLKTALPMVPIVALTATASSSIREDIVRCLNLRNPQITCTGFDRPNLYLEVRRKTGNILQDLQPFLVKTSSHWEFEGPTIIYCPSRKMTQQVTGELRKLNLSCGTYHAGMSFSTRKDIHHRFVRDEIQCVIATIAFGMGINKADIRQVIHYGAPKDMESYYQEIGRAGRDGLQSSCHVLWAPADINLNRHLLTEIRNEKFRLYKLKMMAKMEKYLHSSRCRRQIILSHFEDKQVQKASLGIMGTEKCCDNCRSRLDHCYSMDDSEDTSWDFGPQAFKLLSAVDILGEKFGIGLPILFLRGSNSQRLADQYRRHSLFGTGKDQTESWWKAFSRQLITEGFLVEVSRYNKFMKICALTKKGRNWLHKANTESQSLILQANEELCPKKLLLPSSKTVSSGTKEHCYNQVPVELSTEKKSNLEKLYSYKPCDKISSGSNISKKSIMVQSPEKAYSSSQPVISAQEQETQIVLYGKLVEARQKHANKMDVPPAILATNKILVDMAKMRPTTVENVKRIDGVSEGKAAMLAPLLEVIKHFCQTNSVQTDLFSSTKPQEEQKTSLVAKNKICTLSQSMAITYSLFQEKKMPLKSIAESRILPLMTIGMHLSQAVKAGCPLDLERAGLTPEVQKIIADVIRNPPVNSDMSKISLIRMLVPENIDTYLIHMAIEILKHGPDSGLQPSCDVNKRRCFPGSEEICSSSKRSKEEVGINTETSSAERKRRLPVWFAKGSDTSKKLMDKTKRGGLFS
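WRN at 20 nM final was preincubated with compound for 15 min at room temperature; reaction started with 100 nM forked duplex oligonucleotide carrying fluorophore and quencher plus 2 mM ATP (final). Unwinding followed kinetically by red fluorescence (ex 525/em 598 nm).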
RECQ1 inh-1: inhibitors of human RECQ1 DNA helicase; P46063; RECQ1 DNA unwinding, red fluorescence kinetic read; Potency, µM (doses to about 57.3 µM), hits mostly inhibitors; hit rate 0.54% among 240,000; AID 2549; note: nearly all actives have a fitted effect of over 30% in size
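50 nM RECQ1T1 preincubated 15 min with compound in Tris pH 8.0 buffer with MgCl2, DTT, Tween-20 and 2.5 ug/ml poly(dI-dC); started with 200 nM TAMRA/BHQ-2 forked duplex and 2 mM ATP. Unwinding read as fluorescence (525/598 nm), two reads 2 h apart.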
FEN1 inhibitor: blocks human flap endonuclease 1; P39748; Recombinant FEN1 flap cleavage, fluorescence, 15 min; Potency, µM (series often up to 114 µM), most hits filed as inhibitors; hit rate 0.35% among 390,000; AID 588795; note: nearly all actives have a fitted effect of over 65% in size
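Nuclease activity of 10 nM FEN1 was measured after 15 min of room-temperature exposure to titrated compounds, by adding 50 nM flap substrate and reading plates at 0 and 15 min.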
BLM helicase inh: blocks DNA unwinding by human BLM helicase. P54132. recombinant BLM DNA unwinding, fluorescence dequenching. Potency, µM (doses to about 56.1 µM), most hits filed as inhibitors. hit rate 0.2% among 350,000. AID 2528; note: nearly all actives have a fitted effect of over 35% in size
RECQ1 conf: confirmation of human RECQ1 helicase inhibitors; shares compounds with RECQ1 inh-1; hit rate 28% among 610; AID 2708; RECQ1 helicase DNA unwinding, fluorescence; Potency, µM (doses to about 229 µM), most hits filed as inhibitors; note: nearly all actives have a fitted effect of over 45% in size
ADP FP counter: ADP displacement flagged in RECQ1 inhibitor counter-screen; shares compounds with RECQ1 inh-1; ADP fluorescence polarization displacement counterscreen; Potency, µM (top dose mostly 228 µM), most hits filed as inhibitors; hit rate 27% among 530; note: nearly all actives have a fitted effect of over 45% in size
RECQ1 inh-2: confirmation of human RECQ1 helicase inhibitors | hit rate 15% among 1,100 | Potency, µM (titrated, usually from 119 µM), usual class: inhibitors | recombinant RECQ1 DNA unwinding, red fluorescence | shares compounds with RECQ1 inh-1; note: nearly all actives have a fitted effect of over 50% in size
A number is an active result; – = inactive; ? = inconclusive; · = no result shown; [ ] = another dose, or the depositor's remark. Sampled rows, rich in hits. Any-hit rate of the full collection: about 1.5%. Unless noted, calls come from the whole dose curve; as a rule, active = well fitted curve in the direction sought with a large enough effect; inconclusive = small, poorly fitted or top-dose-only effect, or another doubt; inactive = no such curve, though single readings can be large; an effect the other way counts as inactive or inconclusive.

SMILES	APEX1 inh	PI5P4Ka inh	WRN inhibitor	RECQ1 inh-1	FEN1 inhibitor	BLM helicase inh	RECQ1 inh-2	others
CCCCOC(=O)c1ccc(NC(=O)Cc2coc3c(C)c(C)ccc23)cc1	·	·	·	·	–	–	·
Cc1cc(C)cc(OCC(=O)Nc2nonc2NC(=O)COc2cc(C)cc(C)c2)c1	–	·	–	?	–	–	–
Cc1cc(=O)c2c(O)c(O)ccc2o1	?	–	–	35.5µM	–	–	–
CC(C)=C1C(=O)NN(c2ccc(F)c(Cl)c2)C1=O	–	·	?	32µM	–	–	–
Cn1c(C(=O)O)c(CC(=O)NCC2COc3ccccc3O2)c2ccccc21 (configuration not stated)	–	–	–	–	–	–	·	RECQ1 conf=–;ADP FP counter=–
COc1cccc(CNC(=O)CSC2=Nc3ccccc3N=C(c3ccc(F)cc3)C2)c1	·	·	·	·	–	–	·
Nc1ncnc2c1ncn2COC(CO)CO	·	·	·	·	–	·	·	RECQ1 conf=–
C/C(=C\COc1c2ccoc2cc2oc(=O)ccc12)CCC(O)C(C)(C)O (configuration not stated)	–	·	·	–	·	–	·
O=C(CCCN1C(=O)/C(=C/c2cccs2)SC1=S)NNC(=O)c1ccccc1O	–	–	–	–	–	–	·
Cc1nn(Cc2ccc(F)cc2)c(C)c1NC(=O)c1cc(-c2ccco2)on1	–	·	–	?	–	–	?
COc1ccc2cc(C(=O)NCc3ccccc3)c(=Nc3ccc(C(=O)O)cc3)oc2c1	–	–	–	–	–	–	·
CSc1ccc(C2C(C#N)=C(N)Oc3c2ccc(=O)c2c(C)oc(C)c32)cc1 (configuration not stated)	?	-65	?	?	?	–	?
Cc1ccc(C2=CC(C)(c3ccc(C)cc3)Nc3nc(C(F)(F)F)nn32)cc1 (configuration not stated)	–	–	–	?	–	–	–
CCOC(=O)c1scc(-c2ccccc2)c1S(=O)(=O)N1CCN(c2ccccc2OC)CC1	·	·	·	·	–	–	·
COc1ccc2[nH]cc(CCNc3ncnc4ccc(-c5ccoc5)cc34)c2c1	–	·	·	?	·	–	?
Cc1cc(C)c(S(=O)(=O)NCC23C=CC(O2)C2C(=O)N(c4ccccc4)C(=O)C23)c(C)c1 (configuration not stated)	–	·	–	11µM	–	–	–
O=C(CCCN1C(=O)/C(=C\c2cccs2)SC1=S)Nc1ccc(O)cc1C(=O)O	–	?	–	·	–	–	·
COc1ccc(N=C2NC(=O)/C(=C\C=C\c3ccco3)S2)cc1	?	-81.0	22.4µM	?	?	17.8µM	?
COc1ccc(CNc2ccccc2)cc1Br	?	·	–	–	–	–	·
Cc1ccc(/C=C/C(=O)OCC(=O)c2ccc3c(c2)NC(=O)CO3)o1	–	–	–	·	–	·	·
O=C1C(=O)C(c2cc(O)c(O)c(O)c2)Oc2cc(O)cc(O)c21 (configuration not stated)	·	·	·	·	1.41µM	·	·	RECQ1 conf=1µM
Brc1cc(Br)c[n+](CCc2ccccc2)c1	·	·	·	·	–	·	·
CCc1cc(=O)[nH]c(-n2[nH]c(-c3ccccc3)cc2=O)n1	–	–	–	–	–	–	·
C/C=C1\COC(C(=O)NC)(C(F)(F)F)C=C1C=C1CCCCC1 (configuration not stated)	–	·	·	–	–	–	·
O=C(N/N=C/c1ccccc1C(=O)O)c1ccc(COc2cccc3cccnc23)cc1	–	–	–[11.6 µM]	–	–	–	·	RECQ1 conf=–;ADP FP counter=–
SMILES	APEX1 inh	PI5P4Ka inh	WRN inhibitor	RECQ1 inh-1	FEN1 inhibitor	BLM helicase inh	RECQ1 inh-2	others
Cc1cc(C)n(-c2nc3ccccc3nc2N2CCN(c3cccc(C)c3C)CC2)n1	·	·	·	·	–	–	·
Cc1cc(=O)[nH]c(SCC(=O)/C=C2\N(C)c3ccccc3C2(C)C)n1	–	–	–	31.6µM	–	–	–
CCN(CC)S(=O)(=O)c1cccc(N=NC2=C(O)CCCC2=O)c1	–	–	–	?	–	–	·
O=[N+]([O-])c1ccc(Sc2cccc[n+]2[O-])c2nonc12	?	-53.5	15.8µM	?	22.4µM	?	25.1µM
CN1/C(=C\C(=O)COC(=O)CNC(=O)c2ccc3ccccc3c2)C(C)(C)c2ccccc21	–	–	–	35.5µM	–	–	56.2µM
O=C(O)CCSc1nnc(COc2cccc3ccccc23)n1-c1cccc(Cl)c1	–	–	–	–	–	–	·	RECQ1 conf=–;ADP FP counter=–
COc1ccc(-n2c(Cc3cccn3C)nnc2SCC(=O)N2CCCC2)cc1	–	–	–	–	–	–	·
CC(NC(=O)/C(=C/c1cccc([N+](=O)[O-])c1)NC(=O)c1ccco1)C(=O)O (configuration not stated)	–	–	–	–	–	–	·	RECQ1 conf=–;ADP FP counter=–
CCOCCCNC(=O)C1CCN(C(=O)c2cc3sccc3n2C)CC1	·	·	·	·	–	–	·
CC(=O)C(C(C)=O)C1(O)C(=O)c2ccccc2C1=O	?	–	–	?	–	?	–
O=C(Nc1ccc2c(c1)CCC2)c1cnn2c1NC(=C1CC1)C=C2C(F)F	·	·	·	·	–	·	·
Cc1ccc(/C=C/c2nc3ccccc3s2)s1	–	–	–	–	–	–	·
O=C(Nc1ccc(Cl)cc1Cl)[C@@H]1CC=C[C@@H]2CCN(C3CC3)C(=O)[C@@H]21	·	·	·	·	–	·	·
CN(C)C1CCN(CCCOc2ccc(-c3ccc(C#N)cc3)cc2)C1 (configuration not stated)	–	·	·	–	·	–	·
O=C(CSc1nnc(-c2ccccc2)o1)c1nnc(-c2ccccc2)o1	–	-53	–	?	–	–	–
O=C(NN1C(=O)/C(=C/c2ccc(O)cc2)SC1=S)c1ccccc1O	–	?	–[11.6 µM]	·	–	–	·
COc1cc(NC(=O)CCc2c(C)nc3c4c(C)cc(C)nc4nn3c2C)cc(OC)c1	·	·	·	·	–	–	·
c1csc(Cc2nn3c(-c4ccncc4)nnc3s2)c1	?	·	?	10µM	?	–	–	ADP FP counter=–
O=C1c2cccc3cccc(c23)C(=O)N1/N=C/c1ccc(O)cc1O	–	–	–	–	–	–	·
Cc1oc(C)c2c(=O)ccc3c(c12)OC(N)=C(C#N)C3c1ccccc1 (configuration not stated)	–	?	?	?	–	–	–

Compound activity deposited in PubChem by National Center for Advancing Translational Sciences (NCATS).
